High-throughput results (PubChem)
Only some compounds are listed: those with a hit (about 2.8% of all), similar ones and a draw of the others.
pCIP destab: p/CIP-EGFP fusion destabilizers, primary screen, fluorescence, F442A cells; AID 1984, 2009; 290,000 tested, 0.01% active; Q05BA5; 16 h; decrease of EGFP signal, % at 10 µM;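 active = EGFP signal decrease of at least 30% at 10 µM or well 3 SD below plate mean, unless failing retest; inactive = the rest, including hits failing retest or dose response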
AHR act: AHR activators, primary screen, cell-based, luminescence, luciferase reporter, human | Aryl hydrocarbon receptor (Homo sapiens), P35869 | AHR-responsive luciferase reporter cells | activation, % at 5 µM | 320,000 tested, 2.5% active | AID 2796, 2010; in the data active = activation above about 47%;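 note: 0% = vehicle wells and 100% = reference agonist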
HIF activator: HIF pathway transcriptional activators, primary screen, cell-based, U2OS HRE-luciferase, luminescence; AID 1910, 2009; 300,000 tested, 0.32% active; U2OS HRE-luciferase reporter; normalized: DMSO 0%, desferrioxamine 100%; activation, % at 7.5 µM (by protocol);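 active = mean activation of at least 10% of the iron chelator positive control signal, with at least half of replicates also reaching 10%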
Platelet DG rel: inhibitors of platelet dense granule secretion, primary screen, cell-based, MLPCN, human platelets. inhibition, %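 (compounds screened at 7.5 µM in platelet-rich plasma)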. 300,000 tested, 0.22% active. human platelet-rich plasma, SFLLRN dense granule ATP release, luminescence;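 active = mean replicate score, as percent of positive control, at or above 50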
PolyA inhibitor: polyadenylation inhibitors in yeast reporter cells, primary screen, luminescence, S. cerevisiae. S. cerevisiae SKY197-pL101 polyadenylation reporter, beta-gal luminescence; efflux-impaired pdr1/pdr3 knockout yeast; score 100 = 6 SD above DMSO. activity score, % at 12 µM. 300,000 tested, 0.02% active. AID 1875, 2009;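 active = lowest replicate activity score at least 50, where 100 means six control SD above control mean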;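 note: yeast exposed to compound for 9 h at 30 °C; higher score means more reporter readthrough which indicates perturbed polyadenylation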
The depositor's hits bear a star; ? = inconclusive; / = no result given.

SMILES	pCIP destab	AHR act	HIF activator	Platelet DG rel	PolyA inhibitor
Cc1cccc(OCC(=O)NC(C)C(=O)N/N=C/c2c(OCc3ccccc3)ccc3ccccc23)c1 (centres undefined)	7.2	87.6*	3.1	3.1	5.6
COc1ccc(/C=C2\SC(=O)N(CC(=O)N(C)C3CCS(=O)(=O)C3)C2=O)cc1 (centres undefined)	-10.0	4.5	0.6	10.4	4.4
COCc1nnc(NC(=O)c2cccc(NC(=O)c3ccccc3)c2)s1	3.5	11.7	-0.8	-4.4	-7.3
CCOC(=O)c1ccc(Oc2cc(C)nc(Cl)n2)cc1	-6.1	-1.2	0.3	-5.0	-10.4
Cc1ccc(C(=O)N/C(=C\c2ccc(-c3cccc([N+](=O)[O-])c3)o2)C(=O)NC(C)(C)C)cc1	6.4	55.9*	0.2	6.6	-14.4
COc1ccc(Nc2nc3ccccc3n3cnnc23)cc1Cl	-16.0	3.8	-2.4	3.9	1.1
CCc1nnc(SCC(=O)Nc2ccc3c(c2)OCO3)n1CC	-6.9	50.3*	-0.2	-8.0	2.6
Cc1ccc2[nH]c3c(c2c1)CCC3=O	-3.2	1.6	0.2	3.4	?
Cc1ccc(C(=O)N/N=C(/CC(=O)c2cccs2)C(F)(F)F)cc1	4.9	61.6*	0.3	1.0	-3.3
NNC(=O)c1ccc(COc2ccc(Br)cc2)o1	10.6	78.0*	-8.9	4.3	-4.7
CNc1sc(C(=O)c2ccc(F)cc2)c(N)c1-c1nc2ccccc2s1	-8.1	31.6	0.9	-1.5	-48.4
Cc1oc2cc3oc(=O)c(CCC(=O)N[C@H](C(=O)O)C(C)C)c(C)c3cc2c1C	-6.9	0.1	-7.0	-6.2	15.9
CCC(=O)NNc1nc2c(C)cc(C)cc2s1	4.9	62.2*	0.1	-1.1	-7.7
Cc1cc(C)n(C(=O)CCCn2nc(C)c([N+](=O)[O-])c2C)n1	-16.2	-2.3	-0.3	1.2	-3.6
Cc1sc2nc(-c3cccnc3)[nH]c(=O)c2c1-c1ccccc1	3.3	63.0*	-2.7	-12.3	3.7
Cc1cccc(/C=N/NC(=O)Cc2ccc(Cl)cc2)c1O	-17.2	52.0*	0.4	1.6	-21.9
O=C(Cc1cccs1)Nc1nnc(SCc2ccc(Br)cc2)s1	0.4	47.6*	0.3	-7.1	3.8
Nc1nc2c(s1)CCc1ccccc1-2	-8.7	13.3	1.7	-3.7	-5.0
Cn1cccc1/C=N\NC(=O)Cc1ccc(Br)c2ccccc12	-6.3	2.1	-0.5	4.0	9.1
C#CCOCCOCCOCCNc1nc(N2CCN(C(=O)C([C@@H](C)CC)n3cc(C(N)COC(=O)C(F)(F)F)nn3)CC2)nc(N2CCN(C(=O)C([C@@H](C)CC)n3cc(C(N)CC(C)C)nn3)CC2)n1 (some centres undefined)	/	-0.4	0.2	15.1	9.7
Cc1ccc(Nc2nc(CSc3nnc(-c4ccncc4)n3C)cs2)cc1	-1.8	16.5	257.7*	1.2	-5.9
COc1ccc(C(=O)NC2CCN(CC(=O)Nc3cccc(OC)c3)CC2)cc1	-17.7	1.5	0.4	1.8	1.7
CNc1ncnc2c1ncn2[C@@H]1O[C@H](CO)[C@@H](O)[C@H]1O	/	60.0*	/	/	/
COc1ccc(-c2nnc(-c3cc(OC)c(OC)c(OC)c3)o2)cc1OC	-3.8	9.2	0.0	66.2*	-0.8
Cc1cccc(/C=N\NC(=O)c2ccc(Cl)cc2)c1O	-2.8	1.8	41.6*	1.2	-16.0
SMILES	pCIP destab	AHR act	HIF activator	Platelet DG rel	PolyA inhibitor
Cc1cccc(NC(=S)/N=C(\N)Nc2nc(C)c3ccc(C)cc3n2)c1	-5.5	57.2*	1.9	0.8	-7.8
Cc1ccc(S(=O)(=O)Nc2c(C)nn(C)c2C)c(C)c1	/	-2.5	0.3	-17.6	13.9
C/C(=N\OC(=O)c1ccc(Cl)cc1)c1sc(-c2ccccc2)nc1C	2.4	1.4	3.1	1.3	5.0
CS(=O)(=O)c1ccc(C(=O)NNC(=O)c2ccccc2-n2cccc2)cc1	/	3.0	/	/	/
Cc1ccc2c(c1)[nH]c1c(=O)n(Cc3ccccn3)cnc12	-1.5	49.1*	0.8	9.8	-12.7
O=[N+]([O-])c1cccc(NC(=S)NCc2ccncc2)c1	-4.6	21.6	-0.2	-2.3	13.3
CC(C)Cn1c(N)c(C(=O)COC(=O)C2Cc3ccccc3CN2S(C)(=O)=O)c(=O)n(C)c1=O (centres undefined)	/	1.9	/	/	/
Cc1ccc(/C=C/C(=O)OCC(=O)Nc2cccc(S(=O)(=O)N(C)C)c2)o1	-6.7	2.1	-1.7	6.6	4.5
CCc1cc2ccc(C)cc2nc1SCC(=O)N1CCN(C(=O)c2ccco2)CC1	-0.2	51.9*	-0.4	-11.4	-17.3
